Test results from PubChem BioAssay AID1851 (National Center for Advancing Translational Sciences (NCATS), 2009).
The whole screen tested about 16,000 compounds, of which about 5,100 (32%) were called active. Roughly 25% stayed inconclusive and do not appear here. The list shows a part of the results. Unmarked numbers belong to inactive results. Calls come from the whole dose curve; as a rule, active = well fitted curve in the direction sought with a large enough effect; inconclusive = small, poorly fitted or top-dose-only effect, or effect the other way; inactive = no such curve, though single readings can be large or run the other way.

What follows are molecules tested against Cytochrome P450 3A4 (Homo sapiens) (UniProt P08684) (assay: Cytochrome panel assay with activity outcomes). Settings: recombinant CYP, pro-luciferin dealkylation, luminescence, p450-cyp3a4; series mostly up to 57.1 µM.
Sequence of Cytochrome P450 3A4 (Homo sapiens) (P08684 whole entry, looked up): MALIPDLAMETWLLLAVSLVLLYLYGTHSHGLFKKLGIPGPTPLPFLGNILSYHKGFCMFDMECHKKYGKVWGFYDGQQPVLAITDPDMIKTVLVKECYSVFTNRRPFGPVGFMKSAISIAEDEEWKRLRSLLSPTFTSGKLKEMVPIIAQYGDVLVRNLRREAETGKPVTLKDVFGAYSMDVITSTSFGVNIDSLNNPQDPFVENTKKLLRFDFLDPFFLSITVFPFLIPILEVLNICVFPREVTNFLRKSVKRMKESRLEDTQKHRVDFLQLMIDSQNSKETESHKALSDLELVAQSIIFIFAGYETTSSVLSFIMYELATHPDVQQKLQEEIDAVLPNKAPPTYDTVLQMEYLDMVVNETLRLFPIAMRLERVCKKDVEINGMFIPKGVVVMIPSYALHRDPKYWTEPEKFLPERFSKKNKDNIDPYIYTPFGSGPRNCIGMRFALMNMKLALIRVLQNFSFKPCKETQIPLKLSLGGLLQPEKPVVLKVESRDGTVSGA
% is set by controls: 0 for no effect and ±100 for the full control effect.

Structure (SMILES) | activity, negative = inhibition | AC50
O=C(NCCCn1ccnc1)c1ccc(Br)c(S(=O)(=O)N2CCOCC2)c1 | – | 2 µM (active)
Cc1ccc(NC(=O)CCc2ccc(S(=O)(=O)NC3CCCCC3)cc2)cc1 | – | 0.891 µM (active)
O=C(CSc1nnc(-c2cccc(S(=O)(=O)N3CCOCC3)c2)n1C1CCCCCC1)NCc1ccccc1 | – | 2.51 µM (active)
CCSc1nnc(NC(=O)Cc2ccc(OC)c(OC)c2)s1 | -2.65% [at 2.29 µM] | –
Cn1c(=O)c(-c2ccccc2)nc2cnc(N3CCNCC3)nc21 | – | inactive
O=C(COC(=O)c1cccnc1)c1ccc(Cl)c(Cl)c1 | – | 0.562 µM (active)
COC(=O)c1ccc(NC(=O)Cn2nc(-c3ccncc3)nc2SCC(=O)Nc2nccs2)cc1 | – | 2 µM (active)
CCN1C(=O)/C(=C/C=C2/SCCN2C)SC1=S | 0.316% [at 2.29 µM] | –
c1ccc(C2OCC3(CO2)COC(c2ccccc2)OC3)cc1 (stereo not drawn) | – | inactive
Nc1nc2n[nH]nc2c(=O)[nH]1 | – | inactive
COC(=O)/C(=C\C(=O)c1ccccc1)Nc1cccc(C(F)(F)F)c1 | – | inactive
O=C(NCCCN1CCN(c2cccc(Cl)c2)CC1)C1CCC(=O)N1Cc1ccccc1Cl (stereo not drawn) | -7.41% [at 2.29 µM] | –
Clc1ccc2c(c1)C1=C(C(c3ccncc3)O2)C(c2ccc(Br)cc2)n2ncnc2N1 (stereo not drawn) | – | 2.51 µM (active)
CCC(=O)OCN1C(=O)C=CC1=O | 2.64% [at 11.4 µM] | –
COc1cccc(-c2nccc(NCc3cccnc3)n2)c1 | – | 1.26 µM (active)
C/C(=N/NC(=O)c1cccs1)c1ccc(NC(=O)COc2ccc(Cl)cc2Cl)cc1 | -10.1% [at 2.29 µM] | –
Clc1ccc(-c2nc3ncccn3c2Nc2ccc3c(c2)OCCO3)cc1 | – | 4.47 µM (active)
CCCCOC(OCCCC)[C@H](O)CSc1ccc2ccccc2c1 | – | 5.01 µM (active)
O=S(=O)(NCCCCCCc1ccccc1)c1cccc2c(Cl)cccc12 | – | 2.51 µM (active)
Cc1nn(C)c(Cl)c1S(=O)(=O)N[C@@H](c1ccccc1)[C@]1(C)C[C@H]1[C@@H](C)C(=O)Nc1ccc2ccccc2c1 | – | 1.26 µM (active)

Structure (SMILES) | activity, negative = inhibition | AC50
CCNc1ncc2nc(C)c(=O)n(C)c2n1 | – | inactive
NNC(=O)c1ccc[n+](CCc2ccccc2)c1 | -7.56% [at 11.4 µM] | –
Cc1cccc(C)c1NC(=O)C(c1ccc(Cl)cc1Cl)N1CCCCC1 (stereo not drawn) | – | 3.98 µM (active)
CC1(C)C(=O)C(c2ccccc2)=C2CN3C(=O)N(CCc4ccccc4)C(=O)C3(Cc3ccc(C(F)(F)F)cc3)C=C21 (stereo not drawn) | – | 2 µM (active)
O=P(O)(CCP(=O)(O)c1ccccc1)c1ccccc1 | -3.78% [at 11.4 µM] | –
NS(=O)(=O)c1cc(C(=O)O)cc(N2CCCC2)c1Oc1ccccc1 | – | inactive
CN(Cc1ccco1)c1cc(-c2ccoc2)ncn1 | – | inactive
Cc1ccc(-c2nn3c(C)nnc3c3ccccc23)cc1S(=O)(=O)NCCN1CCOCC1 | – | 8.91 µM (active)
c1csc(CNc2ncncc2-c2ccoc2)c1 | – | 2 µM (active)
COc1cc2c3cc1Oc1cc(ccc1O)C[C@@H]1c4c(cc(OC)c(O)c4Oc4ccc(cc4)C[C@H]3[N+](C)(C)CC2)CC[N+]1(C)C | 0.655% [at 11.4 µM] | –
NNS(=O)(=O)c1cc(C(=O)O)cc(C(=O)O)c1 | -6.08% [at 11.4 µM] | –
NS(=O)(=O)c1nc(S(=O)(=O)O)c2[nH]cnc2n1 | -3.98% [at 11.4 µM] | –
O=c1c(-c2ccccc2)nc2cncnc2n1-c1ccccc1 | – | inactive
O=c1[nH]n(-c2cccc(Cl)c2)c2ncccc12 | – | inactive
C[C@@H](CSC(=N)N)C(N)=O | -8.21% [at 11.4 µM] | –
CN1CCN(NC(=O)CN2C(=O)/C(=C/c3c(Cl)cccc3Cl)SC2=S)CC1 | – | 14.1 µM (active)
O=C1NCCN1Cc1cccc(Cl)c1 | – | inactive
Cc1ccc(C(=O)NC(=S)NCC2CCCO2)cc1 (stereo not drawn) | -7.78% [at 2.29 µM] | –
O=C(O)CCc1ccc(-c2ccc(Cl)cc2)n1CCC(=O)O | – | inactive
CO[C@H]1COC(=O)C/C=C\[C@@H](C)COC(=O)[C@H]2CCCN2C(=O)C/C=C\[C@H]1C | -22.4% [at 11.4 µM] | –

Structure (SMILES) | activity, negative = inhibition | AC50
NC1=C2NC=N[C@@H]2N(C/C=C\c2ccccc2)C=N1 | -17.9% [at 11.4 µM] | –
c1ccc(-c2nnn(CCN3CCCCC3)n2)cc1 | -9.98% [at 11.4 µM] | –
CCC1(c2ccccc2)C(=O)NCNC1=O | – | inactive
O=C(CCN1C(=O)C2C3C=CC(C3)C2C1=O)Nc1ccc2ncccc2c1 (stereo not drawn) | – | 2.51 µM (active)
COc1ccc(Cc2ccccc2C(=O)O)c2ccccc12 | -12.8% [at 11.4 µM] | –
O=S(=O)(O)c1cc(O)c2c(N=Cc3ccccc3O)cc(S(=O)(=O)O)cc2c1 | 0.658% [at 11.4 µM] | –
COC(=O)c1c(C)nc2ccccc2c1C(=O)O | – | inactive
COCCNc1ccnc(-c2cccc(NS(C)(=O)=O)c2)n1 | – | 25.1 µM (active)
Cc1cc(C)c(S(=O)(=O)NCC2CCC(C(=O)NCc3ccc4c(c3)OCO4)CC2)c(C)c1 (stereo not drawn) | – | 0.891 µM (active)
COc1ccccc1NC(=O)C1=C(C)Nc2nnnn2C1c1cccc(Br)c1 (stereo not drawn) | – | 2.51 µM (active)
CCOC(=O)c1c(-c2ccccc2)nc2ccc(Cl)cn12 | – | inactive
CCn1c(SCC(=O)NC(=O)NCc2ccco2)nnc1-c1cccs1 | – | 1.26 µM (active)
COCC(=O)N1CCC2(CC1)CCN(C(=O)Nc1ccc(OC)cc1)CC2 | – | inactive
CC(=O)N1CCC2(CC1)CCN(C(=O)Nc1cccc(F)c1)CC2 | – | inactive
N[C@H](C(=O)O)c1ccc(C(=O)O)cc1 | – | inactive
CCOC(=O)C1CCCN(S(=O)(=O)c2ccccc2)C1 (stereo not drawn) | – | inactive
COc1ccc(Oc2ncc3nc(C)c(=O)n(-c4ccccc4)c3n2)cc1 | – | 5.01 µM (active)
Cc1cnc(CNc2ncnc3ccc(-c4cccc(NS(C)(=O)=O)c4)cc23)cn1 | – | 12.6 µM (active)
